Measurements published in PubChem BioAssay (NCATS).
Inconclusive results are not listed. Calls of active or inactive are those of the source. Calls follow the shape of the dose curve; as a rule, active = well fitted cell-killing curve with a large enough effect; inconclusive = small, poorly fitted or top-dose-only effect, or effect the other way; inactive = no such curve, though single readings can be large or run the other way.

Experiment: Quantitative High-Throughput drug screen in 47 multiple myeloma cell lines against the NCATS MIPE library collection: KMS12BM_JCRB cell viability assay (AID 1918971); also: nearly all actives have a fitted effect of over 35% in size
Conditions: KMS12BM myeloma viability, CellTiter-Glo ATP, 48 h; series mostly up to 45.8 µM
Text: PI: Beverly A. Mock Ph.D.
Laboratory of Cancer Biology and Genetics,
Center for Cancer Research, National Cancer Institute,
National Institute of Health, Bethesda, Maryland
Drug resistance and disease progression are common in multiple myeloma (MM) patients, underscoring the need for new therapeutic combinations. […] We hypothesized that effective combinations would reduce MYC expression and enhance p16 activity. […] These preclinical data identify potentially useful drug combinations for evaluation in drug-resistant MM and reveal potential mechanisms of combined drug sensitivity.
Described herein is the primary MIPE qHTS used to cherrypick compounds. Validated compounds were then further tested for potential synergistic activiy.
[1] Peat TJ, Gaikwad SM, Dubois W, Gyabaah-Kessie N, Zhang S, Gorjifard S, Phyo Z, Andres M, Hughitt VK, Simpson RM, Miller MA, Girvin AT, Taylor A, Williams D, D'Antonio N, Zhang Y, Rajagopalan A, Flietner E, Wilson K, Zhang X, Shinn P, Klumpp-Thomas C, McKnight C, Itkin Z, Chen L, Kazandijian D, Zhang J, Michalowski AM, Simmons JK, Keats J, Thomas CJ, Mock BA. Drug combinations identified by high-throughput screening promote cell cycle transition and upregulate Smad pathways in myeloma. Cancer Lett. 2023 Aug 1;568:216284. doi: 10.1016/j.canlet.2023.216284. Epub 2023 Jun 24. PMID: 37356470; PMCID: PMC10408729.
SEQUENCE No. (e.g., 1, 2, 3, etc.); […] (e.g., Cells, Incubation, Reagent, etc.); VALUE and DESCRIPTION.
1; Cells; 5 uL; white, solid bottom 1536-well Greiner assay plate.
2; Compounds; 23 nL; Kalypsis pin tool (Wako USA) equipped with a 1536-well pin head to transfer to the assay plates.
3; Incubation; 48 hours; 37C incubation.
4; Reagent;5uL; CellTiter Glo (Promega).
5; Detector; 425V; Luminescence; Viewlux PerkinElmer.
NOTES (numbers refer to Sequence numbers above)
1. The cell-based screening methods employed in this study were like those previously published. Briefly, the corresponding myeloma cell lines were screened in 1,536-well plates with 500 cells, 5-uL per well for inhibition of cell viability (assessed by measuring ATP levels with CellTiterGlo).
2. NCATS MIPE 4.0 library of approved and investigational drugs were added using the Kalypsis pin tool. Wells treated with DMSO only for 100% viability and media only wells for 0% viability were used as controls.
3. The assay plates were covered and incubated for 48 hours in a 37C, 5% CO2 incubator with controlled humidity.
4. After 48 hours, CellTilter-GloTM luminescent substrate mix (Promega) reagent was added to the assay plate and plates we incubated for 5 min at room temperature.
5. Signal was measured as median relative luminescence units on a ViewLux (PerkinElmer) multiplate reader.
[1] Heske CM, Davis MI, Baumgart JT, Wilson K, Gormally MV, Chen L, Zhang X, Ceribelli M, Duveau DY, Guha R, Ferrer M, Arnaldez FI, Ji J, Tran HL, Zhang Y, Mendoza A, Helman LJ, Thomas CJ. Matrix Screen Identifies Synergistic Combination of PARP Inhibitors and Nicotinamide Phosphoribosyltransferase (NAMPT) Inhibitors in Ewing Sarcoma. Clin Cancer Res. 2017 Dec 1;23(23):7301-7311. doi: 10.1158/1078-0432.CCR-17-1121. Epub 2017 Sep 12. PMID: 28899971; PMCID: PMC6636827.
Potency is read from the fitted curve at half-maximal effect.

Compound | Potency
O=C(Nc1ccncc1)C(=O)c1cn(Cc2ccc(Cl)cc2)c2ccccc12 | 0.148 µM (active)
COc1cc2cc(c1Cl)N(C)C(=O)C[C@H](OC(=O)C(C)C)[C@]1(C)O[C@H]1[C@H](C)[C@@H]1C[C@@](O)(NC(=O)O1)[C@H](OC)C=CC=C(C)C2 | inactive
CC(C)(C)[C@]1(O)C[C@@H]2OC(=O)C[C@@]23C(=O)O[C@@H]2OC(=O)[C@H](O)C213 (stereo not given in full) | inactive
CC1=NN=C(c2ccc(N)cc2)c2cc3c(cc2C1)OCO3 | inactive
O=S(=O)(CC1CS1)c1ccc(Oc2ccccc2)cc1 (stereo not given) | 26.4 µM (active)
COc1ccc(N(C(=O)Oc2c(C)cccc2C)c2ccnc(Nc3ccc(N4CCN(C)CC4)cc3)n2)c(OC)c1 | 1.48 µM (active)
C[C@]12COC(=O)C[C@@H]1CC[C@@H]1[C@H]2CC[C@@]2(C)[C@H]1CC[C@]2(C)O | 1.18 µM (active)
Cc1c(C(=O)c2cccc3ccccc23)c2cccc3c2n1[C@H](CN1CCOCC1)CO3 | 18.7 µM (active)
O=S(=O)(F)Cc1ccccc1 | inactive
O=C(O)CNC(=O)c1c(O)c2ccccc2n(Cc2ccccc2)c1=O | inactive
CCNC(=O)C[C@@H]1N=C(c2ccc(Cl)cc2)c2cc(OC)ccc2-n2c(C)nnc21 | 0.235 µM (active)
CCc1c(C(=O)C(N)=O)c2c(OCC(=O)O)cccc2n1Cc1ccccc1 | inactive
O=C(Oc1ccc([N+](=O)[O-])cc1)N1CCC(C(O)(c2ccc3c(c2)OCO3)c2ccc3c(c2)OCO3)CC1 | inactive
C=CCON=C(C[C@H]1O[C@@H]2O[C@]3(C)CC[C@@H]4[C@H](C)CC[C@@H]([C@H]1C)[C@@]24OO3)[C@H]1O[C@@H]2O[C@]3(C)CC[C@H]4[C@H](C)CC[C@@H]([C@@H]1C)[C@@]24OO3 | 0.148 µM (active)
COC[C@H]1OC(=O)c2coc3c2[C@@]1(C)C1=C(C3=O)[C@@H]2CC[C@H](O)[C@@]2(C)C[C@@H]1OC(C)=O | 3.32 µM (active)
COc1ccc2c(c1)[C@]13CCCCC1C(C2)N(C)CC3 (stereo not given in full) | inactive
N=c1c2c(-c3ccccc3)c(-c3ccccc3)n(Cc3ccccc3)c2ncn1C1CCC(O)CC1 (stereo not given) | 6.62 µM (active)
CCN1CCN(C(=O)Cc2ccc(Nc3ncc(F)c(Nc4ccc(C(=O)Nc5ccccc5Cl)cc4)n3)cc2)CC1 | 7.43 µM (active)
COc1cc([C@@H]2c3cc4c(cc3[C@@H](O)C3COC(=O)C32)OCO4)cc(OC)c1O (stereo not given in full) | 0.0418 µM (active)
CN(C)NC(=O)CCC(=O)O | 7.43 µM (active)

Compound | Potency
C[C@H]1CCCC=CC2C[C@H](O)C[C@@H]2[C@H](O)C=CC(=O)O1 (stereo not given in full) | inactive
COc1ccc2c(c[n+](C)c3c4cc5c(cc4ccc23)OCO5)c1OC | 3.72 µM (active)
O=[N+]([O-])c1ncc[nH]1 | 16.6 µM (active)
COCC1(CO)C(=O)C2CCN1CC2 (stereo not given) | 7.43 µM (active)
C[C@@]12OC(=O)[C@]1([C@@H](O)[C@@H]1C=CCCC1)NC(=O)[C@H]2CCCl | 0.0235 µM (active)
CCCN1CCO[C@@H]2c3cc(O)ccc3OC[C@@H]21 | 14.8 µM (active)
Cc1ccccc1-n1c(Cn2ncc3c(N)ncnc32)nc2cccc(C)c2c1=O | 7.43 µM (active)
c1ccc2c(CN3CCNCC3)cccc2c1 | inactive
CCCCCC[C@H]1C(=O)O[C@H](C)[C@H](NC(=O)c2cccc(NC=O)c2O)C(=O)O[C@@H](C)[C@@H]1OC(=O)CC(C)C | 6.62 µM (active)
CN1CCN(c2ccc([N+](=O)[O-])c3no[n+]([O-])c23)CC1 | 18.7 µM (active)
O=c1cccc2n1CC1CNC[C@H]2C1 | inactive
CC1(N2CCC(n3c([C@@H]4CCCNC4)nc4ccccc43)CC2)CCCCCCC1 | 20.9 µM (active)
CC(C)[C@]12O[C@@H]1[C@@H]1O[C@]13[C@]1(O[C@H]1C[C@@H]1C4=C(CC[C@@]13C)C(=O)OC4)[C@H]2O | inactive
CN1[C@H]2CC(O)C[C@H]1[C@H]1O[C@H]12 (stereo not given in full) | 18.7 µM (active)
CC=C(C)C(=O)O[C@H]1C(C)=C2[C@@H]3OC(=O)[C@@](C)(O)[C@@]3(O)[C@@H](OC(=O)CCC)C[C@](C)(OC(C)=O)[C@@H]2[C@@H]1OC(=O)CCCCCCC | 0.0418 µM (active)
C=C[C@@H]1CN2CCC1C[C@@H]2[C@@H](O)c1ccnc2ccccc12 (stereo not given in full) | 23.5 µM (active)
C[C@@H]1O[C@@H](O[C@@H]2C=C3CC[C@@H]4[C@@H](CC[C@]5(C)[C@H](c6ccc(=O)oc6)CC[C@@]45O)[C@@]3(C)CC2)[C@H](O)[C@H](O)[C@H]1O | 0.0187 µM (active)
CC1=C(O)C(=O)C=C2C1=CC=C1[C@@]2(C)CC[C@@]2(C)[C@@H]3C[C@](C)(C(=O)O)CC[C@]3(C)CC[C@]12C | 0.526 µM (active)
O=c1[nH]c2ccc(Cl)cc2c(N[C@@H]2CN3CCC2CC3)c1-c1nc2ccccc2[nH]1 | 1.66 µM (active)
c1ccc(CCCN2CCN(CCOC(c3ccccc3)c3ccccc3)CC2)cc1 | 20.9 µM (active)
